Reference: PubChem BioAssay AID504467 (National Center for Advancing Translational Sciences (NCATS), 2011)
In all, about 330,000 compounds went through this assay and about 7,700 (2.3%) were called active. Inconclusive results (about 26%) are left out. What follows is part of a selection rich in actives, with near analogues and random picks from the rest. Values without a mark were called inactive. Calls follow the shape of the dose curve; as a rule, active = well fitted inhibition curve with a large enough effect; inconclusive = small, poorly fitted or top-dose-only effect, or effect the other way; inactive = flat fitted curve, though single readings scatter.

Assay: qHTS screen for small molecules that inhibit ELG1-dependent DNA repair in human embryonic kidney (HEK293T) cells expressing luciferase-tagged ELG1; also: nearly all actives have a fitted effect of over 55% in size
Conditions: HEK293T ELG1-luciferase reporter, luminescence, 16 h, DNA damage induced by 5-fluorouridine; series mostly up to 46.1 µM; activity change, negative = inhibition: at the top concentration
Outline: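 Reporter activity after DNA damage by 5-fluorouridine is monitored. Compound-treated cells incubate 16 hr at 37 °C, then ONE-Glo is added for 30 min before luminescence reading.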
% is scaled to controls: 0 for no effect and ±100 for the full control effect; potency is read from the fitted curve at half-maximal effect.

Point of comparison: `COc1ccccc1N1CCN(C(=O)c2ccc(NC3=NC4CS(=O)(=O)CC4S3)cc2)CC1` (centres undefined), “activity change, negative = inhibition” value 7.13%. Against it:
- CC(Sc1nn(-c2ccc(Cl)cc2)c(=S)s1)C(=O)NCC1CCCO1 (centres undefined) — lower, -2.87%
- COc1ccccc1N(CCOc1ccccc1)S(=O)(=O)c1ccccc1 — lower, -19.8%
- COC(=O)CSC1=C(C#N)C(c2ccccc2OC)C(C(=O)OC)C(=O)N1 (centres undefined) — lower, 2.99%
- N#CC1=C(SCc2ccc(C#N)cc2)N=C(N)C(c2nc(-c3ccccc3)cs2)C12CCCCC2 (centres undefined) — lower, -13.3%
- COc1ccc(C(=O)NCc2nnc(SCC(=O)NC3=NCCS3)n2C)cc1 — lower, -4.54%
- O=C(COC(=O)c1cc[n+]([O-])cc1)Nc1ccc(Cl)c(C(F)(F)F)c1 — lower, -11.3%
- CN(C)C1=NC[C@H](Cc2ccccc2)N1CCc1ccc(F)cc1 — lower, -5.08%
- COc1ccc(NC(=O)C2CCC(CNC(=O)[C@@H]3Cc4ccccc4CN3)CC2)cc1 (some centres undefined) — higher, 13.7%
- COc1ccc(N(Cc2cc3ccc(C)cc3[nH]c2=O)S(=O)(=O)c2ccccc2)cc1 — lower, -22.6%
- CC(C)n1cnc2c(NCc3ccccc3)cc(OCC3CCN(C)CC3)cc21 — lower, -16.7%
- COc1ccc(CNC(=O)/C(C#N)=C/c2cccc(OC)c2OC)cc1 — lower, -0.822%
- CN(CC(=O)Nc1ccc(OC(F)F)cc1)S(=O)(=O)/C=C/c1ccccc1 — lower, -12.2%
- COc1ccc(N2CCN(c3ccc([N+](=O)[O-])cc3Cl)CC2)cc1 — lower, -2.92%
- O=C(O)C1CCN(c2ccc([N+](=O)[O-])cc2[N+](=O)[O-])CC1 — higher, 18.3%
- CN(C)C(=O)CCc1ccc2c3c([nH]c2c1)[C@]1(CCC2CCCC2)[C@@H](C(=O)N2CCOCC2)C[C@H](CC(=O)NCc2ccco2)C(=O)N1CC3 — higher, 17.9%
- CCN(CC(=O)Nc1cc(Cl)ccc1C)C(=O)Cn1c(=O)cnc2ccccc21 — lower, -0.672%
- CC(Oc1ccc2c(-c3ccccc3)cc(=O)oc2c1)C(=O)NC(Cc1c[nH]c2ccccc12)C(=O)O (centres undefined) — lower, 1.53%
- CC(C)(C)OC(=O)C[C@@H]1C/C=C\C[C@@H](CC(=O)N[C@H](CO)Cc2ccccc2)C(=O)NCCOC1=O — lower, 0.537%
- CCNC(=S)N1CCN(c2ncccn2)CC1 — lower, -1.72%
- CC(Oc1ccc(F)cc1)C(=O)N1CCN(c2ncccn2)CC1 (centres undefined) — lower, -3.2%
- CN(C(=O)CN1C(=O)/C(=C/c2ccc(Cl)cc2)SC1=S)C1CCS(=O)(=O)C1 (centres undefined) — lower, 5.67%
- COCCn1c(SCC(=O)Nc2ccc3c(c2)CCC3)nc2ccccc2c1=O — lower, -28.4%
- CC(=O)NCCn1c(SCC(=O)Nc2ccc(C)cc2)nc2ccccc2c1=O — lower, -0.151%
- COc1cc(/C=C/C(=O)OCC(=O)c2ccccc2)cc(OC)c1OC — lower, 0.612%
- O=C(c1ccc(Cl)nc1)N1CCN(S(=O)(=O)c2ccc3c(c2)OCCO3)CC1 — lower, -27.2%
- COc1ccc(C(C(=O)NC(C)(C)C)N(Cc2ccc(F)cc2)C(=O)CCC(=O)Nc2cc(C)on2)cc1 (centres undefined) — higher, 13.4%
- Cc1cc(NC(=O)C(C)SCC(=O)Nc2ccccc2N2CCCCC2)no1 (centres undefined) — lower, -18.5%
- C[C@H](NS(=O)(=O)c1ccc(Cl)cc1)C(=O)OCC(=O)N1CCOCC1 — lower, -8.58%
- Cn1c(SCC(=O)N2CCCCC2)nc2c(c1=O)SCC2 — lower, 0.685%
- CCn1c(SCc2ccccc2)nc2c(c1=O)SCC2 — lower, 1.33%
- Cc1ccc(C(=O)NNC(=O)CSc2nnc3ccccn23)cc1 — higher, 15%
- Cc1nn(CC(=O)N2CCCCC2)c(=O)c2nn(-c3ccccc3)c(C)c12 — lower, -1%
- COc1ccc(CNC(=O)C(C)n2nc(C)c3c(C)n(-c4ccccc4)nc3c2=O)c(OC)c1 (centres undefined) — lower, -14.9%
- COc1ccc(S(=O)(=O)N2CCOC23CCN(S(=O)(=O)c2ccc([N+](=O)[O-])cc2)CC3)cc1 — higher, 9.51%
- COc1ccccc1C(=O)N1CC2(C)CC1CC(C)(C)C2 (centres undefined) — lower, -15.1%
- Cc1cccc(C(=O)NCC(=O)OCC(=O)N2CC3(C)CC2CC(C)(C)C3)c1 (centres undefined) — lower, 6.11%
- Cc1ccc(CNC(=O)c2cc(-c3ccccc3C)n(CC3CC(c4cccc([N+](=O)[O-])c4)=NO3)n2)cc1 (centres undefined) — lower, -6.87%
- O=C(c1ccccc1)N1N=C(c2ccccc2O)CC1c1ccc(Br)cc1 (centres undefined) — lower, -16.7%
- COc1ccc2c(CC(=O)NNC(=O)c3ccccc3F)coc2c1 — lower, -10.1%
- COc1ccc(Cn2c(=S)[nH]c3cc(C(=O)NCCCN4CCOCC4)ccc3c2=O)cc1 — lower, -1.8%
- CCC(=O)Nc1ccc(C(=O)Nc2ccc3c(c2)C(=O)N(CC2CCCO2)C3=O)cc1 (centres undefined) — lower, -6.04%
- COc1ccc(OC)c(CNC(=O)C2CCCN(c3nc4ccccc4o3)C2)c1 (centres undefined) — lower, -15.2%
- COc1ccccc1CNC(=O)C1CCN(c2nc3ccccc3o2)CC1 — lower, -24.9%
- CCN(CC(=O)Nc1cc(Cl)ccc1C)C(=O)CSCc1ccccc1 — lower, 0.543%
- CN(C)/N=C/c1cn(-c2ccccc2)nc1-c1cccnc1 — lower, -24.6%
- O=C(O)c1ccc(NC(=O)c2cn(-c3ccccc3)nc2-c2ccc(Cl)cc2)cc1 — higher, 23.2%
- COc1ccc(-c2nn(-c3ccccc3)cc2C(=O)Nc2nc(CC(C)=O)ns2)cc1 — lower, -25.3%
- Cc1nnc(SCC(=O)N/N=C/c2cn(-c3ccccc3)nc2-c2ccc(F)cc2)n1-c1ccccc1 — lower, -7.68%
- CCC(C)N(C(=O)CSc1ncnc2c1cnn2-c1ccccc1)C1CCS(=O)(=O)C1 (centres undefined) — lower, -23.7%
- O=C(CSc1nc2ccccc2c(=O)n1Cc1ccc(F)cc1)NCC1CCCO1 (centres undefined) — lower, 4.76%
- CN(Cc1nc2ccccc2s1)C(=O)c1ccc(F)cc1 — higher, 11.3%
- Cc1nc2ccccc2c(-c2ccccc2)c1C(=O)c1ccccc1 — lower, -18.7%
- Cc1ccc2nc(SCC(=O)N3CC(C)OC(C)C3)nc(=O)n2c1 (centres undefined) — higher, 28.1%
- COc1ccc(CCNC(=O)C2CCCN(S(=O)(=O)c3ccc(OC)cc3)C2)cc1 (centres undefined) — lower, -14.9%
- CCN(CC(=O)Nc1ccc(S(=O)(=O)N2CCCC2)cc1)CC(=O)Nc1cccc(OC)c1 — lower, 0.139%
- O=C(O)C1CCCN(S(=O)(=O)c2cccc3cccnc23)C1 (centres undefined) — lower, 5.15%
- COc1ccccc1CNC(=O)C1CCCN(S(=O)(=O)c2cccc3cccnc23)C1 (centres undefined) — lower, -0.624%
- CCOc1ccc(NC(=O)COc2ccc(S(=O)(=O)N3CCCC3)cc2)cc1 — lower, 0.975%
- Cc1ccc(C)c(OCCC(=O)Nc2cccc(S(=O)(=O)N3CCCC3)c2)c1 — lower, -28.4%
- COc1ccc(C(=O)O)cc1S(=O)(=O)NC1CCN(Cc2ccccc2)CC1 — higher, 18.1%
- CCOCCCN(C)C1CCN(C(=O)c2oc3ccccc3c2NC(=O)Cc2cccc([N+](=O)[O-])c2)CC1 — lower, -0.878%
- CCCCC[C@@H]1C=C(C(=O)O)[C@H](c2ccc(C#N)cc2)N1S(=O)(=O)c1ccc(C)cc1 — lower, -1.41%
- COc1ccc(C(C(=O)NCC2CCCO2)N(C(=O)Cn2nnc3ccccc32)c2ccc(NC(C)=O)cc2)cc1OC (centres undefined) — higher, 22.7%
- COc1ccccc1CNS(=O)(=O)c1cc(C(=O)NCc2ccccn2)c(Cl)cc1Cl — lower, -4.45%
- COc1ccc(N2CCN(C(=O)Cn3cnc4sc(C)c(S(=O)(=O)N5CCOCC5)c4c3=O)CC2)cc1 — lower, -2.61%
- COc1ccc(OCC(=O)Nc2ccc(NC(=O)c3ccco3)c(C)c2)cc1 — higher, 22.9%
- Cc1cccc(OCC(=O)Nc2ccc(NC(=O)c3ccco3)c(C)c2)c1 — lower, 4.01%
- Cc1ccc2c(c1)c1ncn(Cc3ccc(F)cc3)c(=O)c1n2C — higher, 10.3%
- CC(C)(C)n1ncc2c(=O)n(Cc3c(Cl)cccc3Br)cnc21 — lower, -23.1%
- COc1cc(NC(=O)COC(=O)c2cc(S(=O)(=O)N3CCOCC3)ccc2F)cc(OC)c1 — lower, -6.98%
- COCCNc1nc(N)c([N+](=O)[O-])c(N2CCCCCC2)n1 — lower, -15.1%
- O=C(CN1CCN(c2ccccc2O)CC1)NC(=O)NCc1ccccc1 — lower, -4.25%
- C/C(=C\c1ccco1)CN1CCC(N2CCC(C(=O)N3CCOCC3)CC2)CC1 — lower, 0.385%
- O=C(C1CCN(C2CCN(Cc3cccc4c3OCO4)CC2)CC1)N1CCOCC1 — lower, -21.1%

In the case of `N#CC1=C(SCc2ccccc2)NC(=O)C(C#N)C12CCCC2` (centres undefined), the Potency is reported as 14.6 µM (active).
With `CC(C)n1cnc2c(NCc3ccccc3)cc(N[C@@H](CO)Cc3ccccc3)cc21` the Potency was 16.4 µM (active).
For `O=[N+]([O-])c1ccc(N2CCN(c3ccc(O)cc3)CC2)c(Cl)c1`, the Potency was 23.1 µM (active).
For `CC12CCC(C(=O)N3CCN(c4ncccn4)CC3)(c3nc4ccccc4nc31)C2(C)C` (centres undefined), the Potency was 4.11 µM (active).
In the case of `CCn1c(SCC(=O)Nc2ccc(C)cc2)nc2nc3c(cc2c1=O)CCCC3`, the Potency is reported as 18.4 µM (active).
For `Cc1cccc(CSc2nc3c(c(=O)n2C)SCC3)c1`, the Potency was 14.6 µM (active).
For `COc1ccc(OC)c(CNC(=O)Cn2nc(C)c3c(C)n(-c4ccc(C)cc4)nc3c2=O)c1`, the Potency was 8.2 µM (active).
In the case of `Cc1nnnn1/C(=C\c1ccccc1)C(=O)OCC(=O)N1CC2(C)CC1CC(C)(C)C2` (centres undefined), the Potency is reported as 20.6 µM (active).
In the case of `Cc1cccc(NC(=O)c2ccc3c(=O)n(CC4CCCO4)c(=S)[nH]c3c2)c1` (centres undefined), the Potency is reported as 16.4 µM (active).
In the case of `COc1ccc(-c2nn(C)c(=O)c3ccccc23)cc1CNC(=O)C1CCCCC1`, the Potency is reported as 20.6 µM (active).
For `COc1ccc(-c2nn(-c3ccccc3)cc2C(=O)Nc2nccs2)cc1OC`, the Potency was 3.26 µM (active).
With `COc1ccc(-c2nn(-c3ccccc3)cc2/C=N/Nc2ccccn2)cc1OC` the Potency was 14.6 µM (active).
With `Cc1nc2ccccc2c(C)c1C(=O)c1ccc(F)cc1` the Potency was 14.6 µM (active).
For `CCOc1cccc(NC(=O)C2CCCN(S(=O)(=O)c3ccc(OC)cc3)C2)c1` (centres undefined), the Potency was 23.1 µM (active).
In the case of `COc1ccc(NC(=O)C2CCCN(S(=O)(=O)c3cccc4cccnc34)C2)cc1OC` (centres undefined), the Potency is reported as 20.6 µM (active).
With `Cc1cccc(OCCCC(=O)Nc2ccc(S(=O)(=O)N3CCCC3)cc2)c1` the Potency was 18.4 µM (active).
In the case of `CCN(CC)P(=O)(Nc1ccc(SC(F)F)cc1)c1ccc(N(C)C)cc1NC(=O)c1ccco1` (centres undefined), the Potency is reported as 7.3 µM (active).
In the case of `CC(C)(C)n1ncc2c(=O)n(Cc3ccc(Cl)cc3)cnc21`, the Potency is reported as 20.6 µM (active).
For `O=C(C1CCN(C2CCN(Cc3ccc4cc(F)ccc4n3)CC2)CC1)N1CCCC1`, the Potency was 13 µM (active).
